Measured values reported in PubChem BioAssay (NCATS).
Inconclusive results are not listed. Unmarked numbers belong to inactive results. The source made the active and inactive calls. Calls come from the whole dose curve; as a rule, active = well fitted inhibition curve with a large enough effect; inconclusive = small, poorly fitted or top-dose-only effect; inactive = no such curve, though single readings can be large or run the other way.

assay: BET inhibitor-based combinations targeting novel dependencies in MECOM-rearranged (r) AML: HNT-34 cell line (AID 2202234); conditions: HNT-34 AML viability, CellTiter-Glo luminescence, 48 h; series mostly up to 46 µM; viability (% of control): at the top concentration; note: nearly all actives have a fitted effect of over 35% in size;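 for viability (% of control): plate controls were vehicle wells for no effect and cell-free wells for full effect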
Procedure, shortened: (§1)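 Luminescent ATP readout (CellTiter-Glo, 15 min at room temperature) after 48 hr drug exposure gave viability. Dose-response curves, normalized to DMSO and empty-well controls, were summarized as area under the curve and its mean-centred Z-score.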
Potency is the fitted concentration of half-maximal effect.

Compound	viability (% of control)	Potency
CCN(C(=O)c1ccccc1OC)c1cc2c(cc1N1CCNC[C@H]1C)n(C)c(=O)n2C	101%	–
CN(C)C/C=C/C(=O)Nc1cc2c(Nc3ccc(F)c(Cl)c3)ncnc2cc1O[C@H]1CCOC1	–	2.95 µM (active)
COc1cc(OC)c(/C=C/S(=O)(=O)Cc2ccc(OC)c(OP(=O)(O)O)c2)c(OC)c1	–	0.105 µM (active)
O=C(c1ccc(Nc2nc(C3CC3)cn3c(-c4cn[nH]c4)cnc23)c(F)c1)N1CCOCC1	–	5.25 µM (active)
Cc1ccc(-c2ncn(-c3ccc(Nc4nccc(-c5cccc(N6CCOCC6)c5)n4)cc3)n2)cn1	–	2.95 µM (active)
CCOc1cc(/C=C2/C(=O)N(c3ccccc3)N=C2C)cc(Cl)c1OCC(=O)OC	88.9%	–
Cc1ncsc1-c1ccc([C@H](C)NC(=O)[C@@H]2C[C@@H](O)CN2C(=O)[C@@H](NC(=O)COCCCOCCNC(=O)C[C@@H]2N=C(c3ccc(Cl)cc3)c3c(sc(C)c3C)-n3c(C)nnc32)C(C)(C)C)cc1	–	0.0295 µM (active)
O=c1sn(-c2cccc3ccccc23)c(=O)n1Cc1ccccc1	62.5%	–
CC(C)(C(=O)NCC(F)(F)C(F)(F)F)C(=O)N[C@@H]1C(=O)Nc2ccccc2-c2ccccc21	93.1%	–
N#C/C(=C1/Nc2ccccc2S1)c1ccnc(OCc2ccc(CN3CCOCC3)cc2)n1	–	16.6 µM (active)
CC1=NN(c2ccc(C(=O)O)cc2)C(=O)/C1=C/c1ccc(-c2cc(C)c(C)cc2[N+](=O)[O-])o1	102%	–
CC#Cc1cncc(-c2ccc3c(c2)[C@@]2(N=C(C)C(N)=N2)C2(CCC(OC)CC2)C3)c1 (stereo partly specified)	95.8%	–
CC[C@H](C)C(=O)O[C@H]1C[C@H](O)C=C2C=C[C@H](C)[C@H](CC[C@@H](O)C[C@@H](O)CC(=O)O)[C@H]21	107%	–
CC1(N)CCN(c2cnc(-c3cccc(Cl)c3Cl)c(N)n2)CC1	103% [at 15.6 µM]	–

assay: BET inhibitor-based combinations targeting novel dependencies in MECOM-rearranged (r) AML: UCSD-AML1 cell line (AID 2202235); conditions: UCSD-AML1 AML cells viability, CellTiter-Glo, 48 h; series mostly up to 46 µM; viability (% of control): at the top concentration; note: nearly all actives have a fitted effect of over 40% in size;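 for viability (% of control): plate controls were DMSO vehicle wells for no effect and blank wells for full effect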
Procedure, shortened: as §1

Compound	viability (% of control)	Potency
Cc1cc(Nc2cc(N)ncn2)c(=O)n2c1C(=O)NC21CCCCC1	99.1% [at 15.6 µM]	–
C=CC(=O)N[C@H]1CCOC[C@H]1Nc1ncc2cc(-c3c(Cl)c(OC)cc(OC)c3Cl)ccc2n1	87.5%	–
Fc1ccc(-c2csc3ncnc(NCc4ccc5c(c4)OCO5)c23)cc1	–	20.9 µM (active)
CCN(C(=O)c1ccccc1OC)c1cc2c(cc1N1CCNC[C@H]1C)n(C)c(=O)n2C	106%	–
C=CCc1cccc(/C=N/NC(=O)CN2CCN(Cc3ccccc3)CC2)c1O	–	23.5 µM (active)
COc1cc(OC)c(/C=C/S(=O)(=O)Cc2ccc(OC)c(OP(=O)(O)O)c2)c(OC)c1	–	0.118 µM (active)
Nc1nc(OC(c2ccc(-c3cccc(F)c3)cc2)C(F)(F)F)cc(-c2ccc(C[C@@H](N)C(=O)O)cc2)n1 (stereo partly specified)	101%	–
CN[C@@H](C)C(=O)N[C@H](C(=O)N1CCC[C@H]1c1nc(C(=O)c2ccc(F)cc2)cs1)C1CCCCC1	–	20.9 µM (active)
O=C1S/C(=C\c2ccc(OCc3cccc(B(O)O)c3)cc2)C(=O)N1Cc1ccc(F)cc1	108%	–
COc1ccc(/C=C\c2cc(OC)c(OC)c(OC)c2)cc1O	–	0.0118 µM (active)
CC1=C(/C=C/C(C)=C/C=C/C(C)=C/C=C/C=C(C)/C=C/C=C(C)/C=C/C2=C(C)CCCC2(C)C)C(C)(C)CCC1	105%	–
COc1ccccc1C(=O)Nc1cc2c(cc1N1CCNC[C@H]1C)n(C)c(=O)n2C	106%	–
O=C(NCc1ccccc1)[C@H](Cc1ccccc1)NC(=O)[C@H]1O[C@@H]1C(=O)NCCc1ccc(O)cc1	94.6%	–
CCOc1cc(/C=C2/C(=O)N(c3ccccc3)N=C2C)cc(Cl)c1OCC(=O)OC	101%	–
C=CC(=O)Nc1cccc(Oc2nc(Nc3ccc(N4CCN(C)CC4)cc3)nc3ccsc23)c1	–	9.34 µM (active)
Cc1ncsc1-c1ccc([C@H](C)NC(=O)[C@@H]2C[C@@H](O)CN2C(=O)[C@@H](NC(=O)COCCCOCCNC(=O)C[C@@H]2N=C(c3ccc(Cl)cc3)c3c(sc(C)c3C)-n3c(C)nnc32)C(C)(C)C)cc1	–	0.0833 µM (active)

Compound	viability (% of control)	Potency
CN(C)Cc1cccc(N=C(c2ccccc2)c2c(O)[nH]c3cc(C(N)=O)ccc23)c1	108%	–
CC(C)(C)c1nc2c3cc[nH]c(=O)c3c3cc(F)ccc3c2[nH]1	–	0.235 µM (active)
CC(C)(C(=O)NCC(F)(F)C(F)(F)F)C(=O)N[C@@H]1C(=O)Nc2ccccc2-c2ccccc21	103%	–
O=C1OC2(CCC(C(=O)Nc3ccn(-c4ccccc4F)n3)CC2)c2cnccc21 (stereo unspecified)	103%	–
CN(C)CC[C@H](CSc1ccccc1)Nc1ccc(S(=O)(=O)NC(=O)c2ccc(N3CCN(Cc4ccccc4-c4ccc(Cl)cc4)CC3)cc2)cc1[N+](=O)[O-]	–	2.95 µM (active)
CC(C)(C)c1[nH]cnc1/C=c1\[nH]c(=O)/c(=C/c2ccccc2)[nH]c1=O	–	0.059 µM (active)
CC[C@H](C)C(=O)O[C@H]1C[C@H](O)C=C2C=C[C@H](C)[C@H](CC[C@@H](O)C[C@@H](O)CC(=O)O)[C@H]21	114%	–
COc1cc(C)c(/C=C/C(C)=C/C=C/C(C)=C/C(=O)O)c(C)c1C	89.5%	–
CCNCCS(=O)(=O)NC[C@@]1(c2ccccc2)SC(NC(=O)C(C)(C)C)=NN1C(=O)C(C)(C)C	–	0.0047 µM (active)
CO[C@H]1O[C@@H]2O[C@@]3(C)CC[C@H]4[C@H](C)CC[C@@H]([C@H]1C)[C@@]24OO3	107%	–
Cc1ccc(NS(=O)(=O)c2cccc(C#N)c2)c2[nH]cc(C#N)c12	–	0.833 µM (active)
c1ccc2[nH]c(-c3cscn3)nc2c1	100%	–
CCOC(=O)c1ccc(C#Cc2ccc3c(c2)C(C)(C)CCS3)nc1	91.7%	–
Cn1cc(C2=C(c3cn(C)c4cc([N+](=O)[O-])ccc34)C(=O)NC2=O)c2ccccc21	–	0.833 µM (active)
CCn1c(=O)c(-c2ccc(-c3cncc(C)n3)cc2Cl)cc2cnc(NCCC3CCN(C)CC3)nc21	99.8% [at 5.12 µM]	–
C[C@H]1CN(C2COC2)CCN1c1ccc(Nc2cc(-c3ccnc(N4CCn5c(cc6c5CC(C)(C)C6)C4=O)c3CO)cn(C)c2=O)nc1	110%	–
